# PINK1 expr mod = changes PINK1 expression | AID 624263 | PINK1 immunofluorescence, high-content cytometry, 24 h | actives 0.2% (n = 410,000) | Potency, µM (doses to about 76.6 µM), for the others: at the top dose activation (PINK1 increase), actives largely listed as activators; active means well fitted activation curve with a large enough effect; inconclusive means small, poorly fitted or top-dose-only effect; cell line not stated here; further: % of control where 0% means no effect; nearly all actives have a fitted effect of over 65% in size
#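 Readout is PINK1 immunofluorescence, quantified alongside mitochondrial, cell and nuclear markers by laser-scanning microplate cytometry. Cells from a stable line were exposed to compound titrations (5 concentrations) for 24 hours, with CCCP controls.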
# KB-3-1 cytotox = kills parental KB-3-1 adenocarcinoma cells | KB-3-1 viability, CellTiter-Glo ATP luminescence, 72 h | Potency, µM (titrated, usually from 46.1 µM), most hits filed as cytotoxic | actives 1.4% (n = 400,000); further: on the % scale 0 is the no-effect control and ±100 the full control effect; nearly all actives have a fitted effect of over 60% in size
#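 Screening of KB-3-1 cells (DMEM, 10% FBS, phenol-red free) ran from lowest to highest compound concentration; after 72 h at 37 °C viability was read luminescently and curves fitted.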
# SW480 rerep = DNA re-replication induction in SW480 cells; AID 624297; actives 1.8% (n = 340,000); Potency, µM (top dose mostly 46.1 µM), for the others: at the top dose re-replication activation, usual class: activators; SW480 DNA re-replication, Hoechst DNA content imaging, 48 h; further: % of control where 0% means no effect; nearly all actives have a fitted effect of over 55% in size
#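 Image-based read-out: total Hoechst fluorescence of nuclei (405 nm excitation, 500-530 nm emission), with hits raising the fraction of high-intensity nuclei. SW480 colon cells incubated 48 hr with compounds at 37 C.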
# KB-V1 cytotox = kills drug-selected multidrug resistant KB-V1 cells. AID 1347076. actives 3.4% (n = 400,000). Potency, µM (top dose mostly 46.1 µM), hits mostly cytotoxic. KB-V1 MDR cells viability, CellTiter-Glo, 72 h; further: on the % scale 0 is the no-effect control and ±100 the full control effect; nearly all actives have a fitted effect of over 60% in size
#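 In this primary screen, KB-V1 cells overexpressing P-gp are incubated with library compounds (lowest to highest concentration) for 72 h at 37 degrees C before a luminescent ATP viability read.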
# MCF10A rerep = inducers of DNA re-replication in MCF 10A breast cells; Potency, µM (top dose mostly 46.1 µM), inactives show top-dose activity, positive = re-replication, actives largely listed as activators; MCF 10A DNA re-replication, Hoechst nuclear intensity, 48 h; actives 2.9% (n = 350,000); further: % of control where 0% means no effect; nearly all actives have a fitted effect of over 50% in size
# Starred values were filed as active, the others as inactive; i = inactive; ? = inconclusive; nt = not tested or not shown; ! = not active in a repeat; [ ] = another dose, or the depositor's remark. Shown are actives, neighbours in structure and some others; about 6.7% of the full set was active somewhere. Unless noted, the call rests on the fitted dose curve; in most records, active means well fitted curve in the direction sought with a large enough effect; inconclusive means small, poorly fitted or top-dose-only effect, or another doubt; inactive means no such curve, though single readings can be large; an effect the other way counts as inactive or inconclusive. Potency means the concentration at half of the fitted maximal effect.
SMILES,PINK1 expr mod,KB-3-1 cytotox,SW480 rerep,KB-V1 cytotox,MCF10A rerep
O=C(CCl)Nc1ccccc1Sc1ccc(Cl)cc1,nt,?,14.6µM*,?,14.6µM*
Cc1cc(C)c(O)c(CN(C)Cc2cc(Cl)cc(Cl)c2O)c1,?,?,?,?,1.64µM*
COc1cc2c(OC(C)=O)c3c(c(-c4ccc5c(c4)OCO5)c2cc1OC)C(=O)OC3,0.9%,3.26µM*!,5.8%,?,?
COc1ccc(-c2nc(CSc3nc4ncccc4[nH]3)c(C)o2)cc1OC,1.5%,nt,nt,nt,nt
COCCN(C(=O)COC(=O)c1oc2ccc(OC)cc2c1C)c1c(N)n(Cc2ccccc2)c(=O)[nH]c1=O,0.5%,i,?,i,9.4%
COc1ccc(C[C@@H]2OC3(C=CC(=O)C=C3)O[C@H]2Cc2ccc(OC)cc2)cc1,-1.0%,2.31µM*,0.92µM*,?,0.731µM*
O=C(NC1CCCCC1)C(c1ccccn1)N(C(=O)c1csnn1)c1ccccc1F (configuration not stated),-1.4%,i,?,i,-15.1%
CNc1ncnc2c1ncn2[C@H]1CN(CCc2ccccc2)C[C@@H](CO)O1,-0.5%,i,nt,i,nt
CCC1CCCCN1S(=O)(=O)c1ccc(C(=O)Nc2nnc(-c3ccccc3Cl)o2)cc1 (configuration not stated),-0.2%,?,?,?,?
O=C1CC(c2ccc(Br)cc2)c2c(ccc3ccccc23)N1 (configuration not stated),2.5%,i,nt,i,nt
O=C(CSc1ccccc1)N1CCN(C(=O)c2ccco2)CC1,3.1%,i,-8.8%,i,?
Cc1nc2ccccc2n1/N=C/c1ccc([N+](=O)[O-])o1,nt,i,5.8%,i,1.5%
O=C(COc1ccccc1C(=O)Nc1ccccc1)Nc1cccc(Br)c1,1.9%,i,nt,i,nt
CCc1ccc(C(=O)c2cn(CC(=O)NCCc3ccccc3)c3nc(C)ccc3c2=O)cc1,1.1%,i,nt,i,nt
COc1cc(=O)n2c(c1C(=O)N(C)Cc1cscn1)CCN(C(=O)c1ccc(C)c(C)c1)CC2,1.1%,nt,nt,nt,nt
O=C(CCCN1C(=O)/C(=C/c2ccccc2OC(F)F)SC1=S)Nc1cccnc1,-1.8%,?,?,?,23.1µM*
O=C(O)c1c2c(nc3ccccc13)CCCC2,1.9%,?,nt,?,nt
COc1ccc(COc2cc(-c3cccc(OC)c3)nc3ccc(N)cc23)cc1,1.4%,?,1.46µM*,5.8µM*,0.731µM*
CC(C)COc1ccc2[nH]c3c(c2c1)CCCC3=O,-2.0%,0.92µM*,-3.9%,0.184µM*,0.4%
Cc1nc(SCC(=O)N(CC(C)C)C2CCS(=O)(=O)C2)c2c(C)c(C)sc2n1 (configuration not stated),-1.4%,?,-6.4%,3.66µM*,1.6%
Cc1ccc2ccc[n+](Cc3ccccc3)c2c1,1.3%,5.17µM*,11.2%,i,3.5%
O=S(=O)(c1ccccc1)N1N=C(c2ccc(Cl)cc2)CC1c1ccco1 (configuration not stated),1.7%,i,-1.4%,?,13.5%
COc1ccc(C(=O)NNC(=O)c2ccncc2)cc1,-1.6%,i,-7.5%,i,-0.3%
CC(=O)Nc1cc(-c2ccccc2Cl)cn2c(-c3ccc(S(C)(=O)=O)cc3)cnc12,2.4%,i,nt,i,nt
COC(=O)C1=C(COc2ccc(C=O)cc2OC)NC(=O)NC1c1cc(C)ccc1C (configuration not stated),-0.3%,?,0.4%,20.6µM*,12.1%
CCOC(=O)N1CCN(C(=O)C(CC)c2ccccc2)CC1 (configuration not stated),2.1%,i,-88.8%,11.6µM*,6.9%
CCN1CCN(Cc2ccc(NC(=O)c3ccc(C)c(NC(=O)c4c[nH]c5cc(C(F)(F)F)ccc5c4=O)c3)cc2C(F)(F)F)CC1,-2.7%,2.31µM*,1.84µM*,?,11.6µM*
Clc1ccccc1Cn1nnc2c(Nc3ccccc3)ncnc21,-3.5%[38.3 µM],i,-2.5%,i,13µM*
Cc1ccc(NCCC(=O)c2cccc([N+](=O)[O-])c2)cc1,0.6%[38.3 µM],i,?,i,6.51µM*

# Compound activity from PubChem BioAssay.
